Test results taken from PubChem BioAssay AID1159580 (chemical genetic matrix, 2015).
Among all 5,500 compounds or so, about 2,000 (36%) were called active. Roughly 18% stayed inconclusive and do not appear here. No stated cut-off is given here; in the data, active means normalized growth mostly below about 0.91 (no sharp cut-off); inconclusive means no clear call, values can overlap the other calls; inactive means mostly above about 0.92. Some of the results follow.

Assay: chemical genetic growth profiling, strain panel (AID 1159580);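 further: tested at 20 µM; growth read once vehicle control cultures reached saturation at 30 °C; 1 = growth at the plate median or of vehicle wells; lower values mean less growth of the strain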
Settings: S. cerevisiae deletion strains, growth OD
[1] = locus YAR019C, strain CDC15, hits give low values
[2] = locus YBL105C, strain PKC1, hits give low values
[3] = locus YBR135W, strain CKS1, hits give low values
[4] = locus YBR136W, strain MEC1, hits give low values
[5] = locus YBR160W, strain CDC28, hits give low values
[6] = locus YDL017W, strain CDC7, hits give low values
[7] = locus YDL028C, strain MPS1, hits give low values
[8] = locus YDL101C, strain DUN1, hits give low values
[9] = locus YDL108W, strain KIN28, hits give low values
[10] = locus YDL132W, strain cdc53, hits give low values
[11] = locus YDL214C, strain PRR2, hits give low values
[12] = locus YDR052C, strain DBF4, hits give low values
[13] = locus YDR054C, strain cdc34, hits give low values
[14] = locus YDR226W, strain ADK1, hits give low values
[15] = locus YDR477W, strain SNF1, hits give low values
[16] = locus YER123W, strain YCK3, hits give low values
[17] = locus YER133W, strain GLC7, hits give low values
[18] = locus YFL009W, strain cdc4, hits give low values
[19] = locus YFL029C, strain CAK1, hits give low values
[20] = locus YFR003C, strain YPI1, hits give low values
[21] = locus YFR019W, strain FAB1, hits give low values
[22] = locus YFR028C, strain CDC14, hits give low values
[23] = locus YGR040W, strain KSS1, hits give low values
[24] = locus YGR052W, strain FMP48, hits give low values
[25] = locus YGR092W, strain DBF2, hits give low values
[26] = locus YHR030C, strain SLT2, hits give low values
[27] = locus YHR079C, strain IRE1, hits give low values
[28] = locus YHR082C, strain KSP1, hits give low values
[29] = locus YHR205W, strain SCH9, hits give low values
[30] = locus YIL147C, strain SLN1, hits give low values
[31] = locus YJL095W, strain BCK1, hits give low values
[32] = locus YJL128C, strain PBS2, hits give low values
[33] = locus YJL157C, strain FAR1, hits give low values
[34] = locus YJR016C, strain ILV3, hits give low values
[35] = locus YJR066W, strain TOR1 (second series), hits give low values
[36] = locus YJR066W, strain TOR1, hits give low values
[37] = locus YKL048C, strain ELM1, hits give low values
[38] = locus YKL067W, strain YNK1, hits give low values
[39] = locus YKL101W, strain HSL1, hits give low values
[40] = locus YKL193C, strain SDS22, hits give low values
[41] = locus YKL203C, strain TOR2, hits give low values
[42] = locus YLR113W, strain HOG1, hits give low values
[43] = locus YLR133W, strain CKI1, hits give low values
[44] = locus YLR403W, strain SFP1, hits give low values
[45] = locus YML070W, strain DAK1, hits give low values
[46] = locus YMR001C, strain CDC5, hits give low values
[47] = locus YMR205C, strain PFK2 (second series), hits give low values
[48] = locus YMR277W, strain FCP1, hits give low values
[49] = locus YNL006W, strain LST8, hits give low values
[50] = locus YNL020C, strain ARK1, hits give low values
[51] = locus YNL161W, strain CBK1, hits give low values
[52] = locus YNL183C, strain NPR1, hits give low values
[53] = locus YNL207W, strain RIO2, hits give low values
[54] = locus YNL222W, strain SSU72, hits give low values
[55] = locus YNL307C, strain MCK1 (second series), hits give low values
[56] = locus YOL078W, strain AVO1, hits give low values
[57] = locus YOL136C, strain PFK27, hits give low values
[58] = locus YOR061W, strain CKA2, hits give low values
[59] = locus YOR119C, strain RIO1, hits give low values
[60] = locus YOR231W, strain MKK1, hits give low values
[61] = locus YOR329C, strain SCD5, hits give low values
[62] = locus YPL031C, strain PHO85, hits give low values
[63] = locus YPL153C, strain RAD53, hits give low values
[64] = locus YPL204W, strain HRR25, hits give low values
[65] = locus YPL209C, strain IPL1, hits give low values
[66] = locus YPL256C, strain CLN2, hits give low values
[67] = locus YPR025C, strain CCL1, hits give low values
[68] = locus YPR106W, strain ISR1, hits give low values
[69] = locus YPR111W, strain DBF20, hits give low values
[70] = strain NNK1, hits give low values
[71] = strain TSCII, hits give low values

Measured: normalized growth

O=C(c1ccc2ccccc2c1)N1CCN(c2ccnc3cc(Cl)ccc23)CC1
inactive: [1] 1 | [2] 1 | [3] 0.997 | [4] 0.997 | [5] 0.995 | [6] 0.998 | [7] 0.991 | [8] 0.994 | [9] 0.99 | [10] 0.987 | [11] 0.957 | [12] 0.988 | [13] 0.981 | [14] 1 | [15] 0.958 | [16] 0.947 | [17] 0.965 | [18] 0.993 | [19] 1 | [20] 1 | [21] 0.941 | [22] 0.997 | [23] 0.959 | [24] 1.08 | [25] 0.977 | [27] 0.968 | [28] 1.01 | [29] 0.904 | [30] 0.996 | [31] 0.94 | [32] 0.98 | [33] 0.974 | [34] 0.998 | [35] 0.947 | [36] 0.96 | [37] 0.974 | [38] 0.962 | [39] 0.958 | [40] 0.992 | [41] 0.991 | [42] 0.955 | [43] 0.95 | [44] 0.951 | [45] 0.959 | [46] 0.992 | [47] 0.973 | [48] 0.995 | [49] 0.995 | [50] 0.945 | [51] 0.997 | [52] 0.953 | [53] 0.994 | [54] 0.995 | [55] 0.921 | [56] 0.997 | [57] 0.952 | [58] 0.973 | [59] 1.03 | [60] 0.955 | [61] 0.995 | [62] 0.953 | [63] 0.962 | [64] 0.939 | [65] 0.998 | [66] 0.929 | [67] 0.988 | [68] 0.999 | [69] 0.984 | [70] 0.987 | [71] 0.998
active: [26] 0.821

O=C(Nc1ccc(C(F)(F)F)cc1)N1CCN(c2ccnc3cc(Cl)ccc23)CC1
inactive: [1] 0.984 | [2] 0.977 | [3] 0.987 | [4] 0.973 | [5] 0.973 | [6] 0.994 | [7] 0.981 | [8] 0.982 | [9] 0.983 | [10] 0.995 | [11] 1.01 | [12] 0.983 | [13] 0.975 | [14] 0.983 | [15] 0.997 | [16] 1.02 | [17] 1.01 | [18] 0.985 | [19] 0.965 | [20] 0.988 | [21] 0.999 | [22] 0.984 | [23] 1 | [24] 1.08 | [25] 0.975 | [26] 1.08 | [27] 1.04 | [28] 1.1 | [29] 0.995 | [30] 0.981 | [31] 1.1 | [32] 0.993 | [33] 1 | [34] 0.993 | [35] 1.02 | [36] 1.11 | [37] 0.996 | [38] 0.992 | [39] 1.01 | [40] 0.988 | [41] 1.06 | [42] 1.01 | [43] 0.994 | [44] 1.02 | [45] 1.01 | [46] 0.98 | [47] 1.01 | [48] 0.99 | [49] 0.991 | [50] 1 | [51] 0.978 | [52] 1.04 | [53] 0.99 | [54] 0.982 | [55] 0.979 | [56] 0.991 | [57] 1.01 | [58] 1.01 | [59] 1.06 | [60] 1.02 | [61] 0.991 | [62] 1.01 | [63] 1.01 | [64] 0.997 | [65] 0.984 | [66] 1 | [67] 0.983 | [68] 0.986 | [69] 0.979 | [70] 0.979 | [71] 0.977

CC1CCN(C(=O)CC#N)CC1
inactive: locus YAL013W, strain DEP1, hits give low values 1 | locus YBR229C, strain ROT2, hits give low values 1 | [8] 1.02 | locus YDL134C, strain PPH21, hits give low values 0.986 | locus YDR150W, strain NUM1, hits give low values 1.02 | locus YEL061C, strain CIN8, hits give low values 1.03 | locus YGR078C, strain PAC10, hits give low values 1 | [26] 1.06 | locus YHR087W, strain rtc3, hits give low values 1.02 | locus YJL187C, strain SWE1, hits give low values 0.981 | locus YJR043C, strain POL32, hits give low values 0.999 | locus YJR075W, strain HOC1, hits give low values 1.01 | locus YLR039C, strain RIC1, hits give low values 1.08 | locus YLR058C, strain SHM2 (second series), hits give low values 0.995 | locus YLR085C, strain ARP6, hits give low values 1.01 | locus YLR262C, strain YPT6, hits give low values 1.1 | locus YML094W, strain GIM5, hits give low values 0.991 | locus YMR219W, strain ESC1, hits give low values 1 | locus YMR263W, strain SAP30, hits give low values 0.985 | locus YNL153C, strain GIM3, hits give low values 1.01 | locus YNL298W, strain CLA4 (second series), hits give low values 0.957 | locus YNL322C, strain KRE1, hits give low values 0.992 | locus YNR030W, strain Alg12, hits give low values 0.981 | locus YOL006C, strain TOP1, hits give low values 1.01 | locus YPL055C, strain LGE1, hits give low values 0.979 | locus YPL241C, strain CIN2, hits give low values 0.996 | locus YPR135W, strain CTF4, hits give low values 1.02
